Source: PubChem (National Center for Advancing Translational Sciences (NCATS))
KB-3-1 cytotox – qHTS assay for MDR1-selective chemotherapeutics: Primary screen using the parental adenocarcinoma cell KB-3-1; KB-3-1 viability, CellTiter-Glo ATP luminescence, 72 h; Potency, µM (highest dose often 46.1 µM), usual class: cytotoxic; hit rate 1.4% among 400,000; further: on the % scale 0 is the no-effect control and ±100 the full control effect; nearly all actives have a fitted effect of over 60% in size
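Cytotoxicity measured as CellTiter-Glo luminescence after 72 h at 37 C. Compound titrations were pinned onto drug-naive KB-3-1 parental adenocarcinoma cells grown in DMEM with 10% FBS, and normalized data fitted to concentration-response curves.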
HepG2 tox – qHTS for Inhibitors of TGF-b: Cytotox Counterscreen. HepG2 CAGA-GFP viability, ATP luminescence, 18 h. Potency, µM (doses to about 46.1 µM), for the others: at the highest dose activity change, negative = cytotoxicity, usual class: cytotoxic. hit rate 0.76% among 410,000. AID 588856, 2011
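CellTiter-Glo luminescence gave cytotoxicity after 18 hours at 37 degrees C. The cells were HepG2 CAGA-GFP in 1% FBS DMEM, stimulated with 500 pg/mL TGF-beta after compound addition. %Activity was normalised to no-cell wells (complete cell-killing) and DMSO (no toxicity), and curves were fitted and classified.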
TGFb inhibitor – qHTS for Inhibitors of TGF-b; HepG2 CAGA-GFP TGF-b/SMAD3 reporter, GFP fluorescence, 18 h; TGF-beta stimulated, 500 pg/mL final; Potency, µM (highest dose often 46.1 µM), for the others: at the highest dose activity, negative = inhibition, usual class: inhibitors; hit rate 1.2% among 410,000; further: on the % scale 0 is the no-effect control and ±100 the full control effect; nearly all actives have a fitted effect of over 65% in size
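GFP signal (ex488/em500-530) from TGF-beta-stimulated HEPG2 CAGA-GFP cells, 500 pg/mL final, 18 h at 37 degrees C in DMEM plus 1% FBS, normalized to unstimulated and DMSO-stimulated controls.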
ATXN2 expr inh – Primary qHTS for Inhibitors of ATXN expression; HEK-293 ATXN2-luciferase reporter, luminescence, 24 h; Potency, µM (titrated, usually from 57 µM), for the others: at the top dose activity change, negative = inhibition, actives largely listed as inhibitors; hit rate 0.72% among 360,000; further: on the % scale 0 is the no-effect control and ±100 the full control effect; nearly all actives have a fitted effect of over 55% in size
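qHTS (up to 57 uM final) was run with 24 h compound exposure of reporter cells at 37 °C. Each well was multiplexed: SteadyGlo luminescence measured ATXN2-luciferase expression after a fluorogenic Gly-Phe-AFC viability readout (25 uM final).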
ATXN viability – Viability Counterscreen for Primary qHTS for Inhibitors of ATXN expression; Potency, µM (top dose mostly 56.7 µM), hits mostly cytotoxic; hit rate 0.49% among 400,000; S2 cells (HEK-293 line with an ATXN2-luciferase reporter) viability, CellTiter-Fluor protease fluorescence, 24 h; AID 651635, 2014; further: nearly all actives have a fitted effect of over 40% in size
KB-V1 MDR tox – qHTS assay for MDR1-selective chemotherapeutics: Primary screen using the drug-selected MDR subline cells KB-V1. KB-V1 MDR cells viability, CellTiter-Glo, 72 h. hit rate 3.4% among 400,000. Potency, µM (series often up to 46.1 µM), actives largely listed as cytotoxic; further: on the % scale 0 is the no-effect control and ±100 the full control effect; nearly all actives have a fitted effect of over 60% in size
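Cells of the MDR subline KB-V1 are plated, dosed with compound at multiple concentrations, and incubated 72 h at 37 degrees C; CellTiter-Glo is then added and luminescence read after 10 min.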
* marks the source's active call; other numbers are inactive results. In the library only some 5.9% were active in any assay of this set; here they are far more common. The call rests on the fitted dose curve; in most records, active means well fitted curve in the direction sought with a large enough effect; inconclusive means small, poorly fitted or top-dose-only effect, or another doubt; inactive means no such curve, though single readings can be large; an effect the other way counts as inactive or inconclusive. Potency means the concentration at half of the fitted maximal effect.

Oc1ccc(/C=C/c2ccc3ccccc3n2)cc1 was read as KB-3-1 cytotox inconclusive, HepG2 tox -2.2%, TGFb inhibitor -2.5% and KB-V1 MDR tox inactive.
Cc1ccc2[nH]c3c(c2c1)CN(C(=O)CN1c2ccc(F)cc2CCC1C)CC3 (stereo not given) was read as KB-3-1 cytotox inconclusive, HepG2 tox -36.9%, TGFb inhibitor inconclusive, ATXN2 expr inh inconclusive, ATXN viability inactive and KB-V1 MDR tox inconclusive.
Screening Cc1ccc(/C=C/C(=O)N2CCC(c3nc4ccccc4o3)CC2)cc1 returned HepG2 tox -16.7% and TGFb inhibitor 0.0%.
Screening COc1cc(-c2nc(SCC(=O)Nc3ccc(C)cc3)c(-c3ccc(F)cc3)[nH]2)cc(OC)c1OC returned HepG2 tox -31.9% and TGFb inhibitor inconclusive.
For CSc1cccc(NC(=S)N2CCC(c3ccccc3)C2)c1 (stereo not given) the results were KB-3-1 cytotox inactive, HepG2 tox -24.0%, TGFb inhibitor -20.1%, ATXN2 expr inh 22.9%, ATXN viability inactive and KB-V1 MDR tox inactive.
CCc1c(C)nc2ncnn2c1N1CCC(C(=O)NCc2cccc(OC)c2)CC1 was read as KB-3-1 cytotox inconclusive, HepG2 tox -0.1%, TGFb inhibitor -22.9%, ATXN2 expr inh -3.6%, ATXN viability inactive and KB-V1 MDR tox 23.1µM*.
For Cc1ccc(/C=C/C(=O)c2c(C)cc(C)[nH]c2=O)cc1 the results were KB-3-1 cytotox inconclusive, HepG2 tox -47.7%, TGFb inhibitor -3.8%, ATXN2 expr inh inconclusive, ATXN viability inconclusive and KB-V1 MDR tox inconclusive.
Screening CCOc1ccccc1NC(=O)C1CCN(S(=O)(=O)c2ccc3[nH]c4c(c3c2)CCCCC4)CC1 returned KB-3-1 cytotox inactive, HepG2 tox 0.1%, TGFb inhibitor 0.0% and KB-V1 MDR tox inactive.
For O=C(CN(c1ccc(Cl)cc1)S(=O)(=O)c1ccccc1)N/N=C/c1ccco1 the results were KB-3-1 cytotox inactive, HepG2 tox -3.0%, TGFb inhibitor 4.8%, ATXN2 expr inh 2.3%, ATXN viability inactive and KB-V1 MDR tox inactive.
For CN1CCN(CCCNC(=O)Cn2c(-c3cccs3)cc3ccccc32)CC1 the results were KB-3-1 cytotox inactive, HepG2 tox 3.8%, TGFb inhibitor -12.2%, ATXN2 expr inh -7.7%, ATXN viability inactive and KB-V1 MDR tox inactive.
For CCc1nc(N2CCC(C)CC2)c2oc3ccccc3c2n1 the results were KB-3-1 cytotox inactive, HepG2 tox -89.8%, TGFb inhibitor -0.7%, ATXN2 expr inh -38.0%, ATXN viability inconclusive and KB-V1 MDR tox 9.2µM*.
Screening CCN(CC)CCNC(Cc1ccccc1)c1cccc(OC)c1 (stereo not given) returned KB-3-1 cytotox inactive, HepG2 tox -13.8%, TGFb inhibitor -15.9%, ATXN2 expr inh 6.7%, ATXN viability inactive and KB-V1 MDR tox 23.1µM*.
For Clc1cccc(-c2cc3nc4c(c(NCc5ccco5)n3n2)CCCC4)c1 the results were KB-3-1 cytotox inactive, HepG2 tox -23.2%, TGFb inhibitor inconclusive, ATXN2 expr inh 96.3%, ATXN viability inactive and KB-V1 MDR tox 20.6µM*.
Screening CCn1cc(/C=C/C(=O)NCc2c(C)nn(C)c2C)cn1 returned KB-3-1 cytotox inactive, HepG2 tox -14.1%, TGFb inhibitor 1.5%, ATXN2 expr inh -1.9%, ATXN viability inactive and KB-V1 MDR tox inactive.
`O=C(CCS(=O)(=O)c1ccccc1)N(CCCN1CCOCC1)c1nc2ccc(F)cc2s1` gave KB-3-1 cytotox inconclusive, HepG2 tox 12.6µM*, TGFb inhibitor inconclusive, ATXN2 expr inh inconclusive and KB-V1 MDR tox inconclusive.
`CC12CN3CC(c4ccccc4)(CN(C1)C3c1ccc(O)cc1)C2=O` (stereo not given) gave KB-3-1 cytotox inactive, HepG2 tox 1.5%, TGFb inhibitor inconclusive, ATXN2 expr inh -20.3%, ATXN viability inactive and KB-V1 MDR tox inconclusive.
Screening O=C(Nc1ccc(CN2CCOCC2)cc1)c1cc2ccccc2o1 returned KB-3-1 cytotox inactive, HepG2 tox -5.7%, TGFb inhibitor -1.2%, ATXN2 expr inh 7.5%, ATXN viability inactive and KB-V1 MDR tox inconclusive.
`COc1cccc(C(=O)NCCS(=O)(=O)N(C)Cc2ccccc2)c1` gave KB-3-1 cytotox inactive, HepG2 tox -28.2%, TGFb inhibitor 3.0%, ATXN2 expr inh 11.4%, ATXN viability inactive and KB-V1 MDR tox 18.4µM*.
Cc1ccc2nc(-c3ccccc3)c(Cc3cccc(Cl)c3)n2c1 was read as KB-3-1 cytotox inactive, HepG2 tox -49.9%, TGFb inhibitor 14.1µM*, ATXN2 expr inh -25.3%, ATXN viability inconclusive and KB-V1 MDR tox inactive.
`CCc1nc(SCC(=O)N2CCCC2)c2ccccc2n1` gave KB-3-1 cytotox inactive, HepG2 tox -2.1%, TGFb inhibitor 3.1%, ATXN2 expr inh 28.8%, ATXN viability inactive and KB-V1 MDR tox inactive.
Screening COc1ccc(/C=N/NC(=O)c2ccc(F)cc2)cc1CN1CCc2cc(OC)c(OC)cc2C1C (stereo not given) returned KB-3-1 cytotox inactive, HepG2 tox -20.8%, TGFb inhibitor -21.2%, ATXN2 expr inh -9.4%, ATXN viability inactive and KB-V1 MDR tox inactive.
For Cc1ccc(-c2cc(C(=O)Nc3nccs3)c3ccccc3n2)c(C)c1 the results were KB-3-1 cytotox inactive, HepG2 tox 1.1%, TGFb inhibitor -5.5%, ATXN2 expr inh -20.9%, ATXN viability inconclusive and KB-V1 MDR tox 13µM*.
For CCCCC(CC)CNC(=O)c1ccc(Cn2c(=O)[nH]c3cc(OC)c(OC)cc3c2=O)cc1 (stereo not given) the results were HepG2 tox -39.5% and TGFb inhibitor 0.0%.
Screening CCOC(=O)CS(=O)(=O)c1nc(-c2ccccc2)cc(C(F)(F)F)n1 returned KB-3-1 cytotox 13µM*, HepG2 tox -90.2%, TGFb inhibitor inconclusive, ATXN2 expr inh -31.8%, ATXN viability inactive and KB-V1 MDR tox inconclusive.
For COc1cccc2nc3c(C(=O)NCCN(C)C)cccc3cc12 the results were KB-3-1 cytotox inconclusive, HepG2 tox -4.6%, TGFb inhibitor inconclusive, ATXN2 expr inh inconclusive, ATXN viability inconclusive and KB-V1 MDR tox 9.2µM*.
Cn1c(SCC(=O)NC(C)(C)C)nnc1-c1ccc(C(C)(C)C)cc1 was read as KB-3-1 cytotox inactive, HepG2 tox -20.3%, TGFb inhibitor -4.8%, ATXN2 expr inh 2.3%, ATXN viability inactive and KB-V1 MDR tox 20.6µM*.
`O=C(/C=C/c1ccc[nH]1)c1ccc(F)cc1` gave KB-3-1 cytotox inactive, HepG2 tox -14.7%, TGFb inhibitor -5.4%, ATXN2 expr inh 12.1%, ATXN viability inactive and KB-V1 MDR tox inactive.
